# Shown are actives, neighbours in structure and some others; about 3.3% of the full set was active somewhere.
# Casp6 inh: inhibitors of human caspase-6 | purified caspase-6, Z-VEID-R110 cleavage fluorescence | inhibition, % at 12.5 µM | 350,000 tested, 0.53% active;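 active means mean inhibition across replicates at least about 35%, with every replicate also reaching that limit, limit read from the data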;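 further: 0% = median of neutral control wells and 100% = no fluorescence left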
# Target sequence (P55212 24-179 limits assumed): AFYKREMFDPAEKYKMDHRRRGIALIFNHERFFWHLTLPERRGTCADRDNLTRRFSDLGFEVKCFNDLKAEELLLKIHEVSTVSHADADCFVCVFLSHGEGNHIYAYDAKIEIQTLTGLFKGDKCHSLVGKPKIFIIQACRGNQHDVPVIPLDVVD
# Target sequence (P55212 194-293 limits assumed): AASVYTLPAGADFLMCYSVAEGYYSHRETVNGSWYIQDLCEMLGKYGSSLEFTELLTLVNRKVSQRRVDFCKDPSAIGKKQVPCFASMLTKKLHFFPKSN
# FGF22 binding: FGF22 (human) thermal shift binding; Q9HCT0; recombinant FGF22 thermal shift, SYPRO orange fluorescence; percent of sucrose octasulfate shift, DMSO zero; activity (Tm shift, normalised), % at 9.99 µM; 340,000 tested, 1.5% active;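 active means mean Tm shift, scaled 0 neutral to 100 positive control, at about 1.3% or above, every replicate too, limit read from the data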
# SIRT5 block: sirtuin-5 (human) deacylase inhibition. AID 652115. Purified SirT5, succinyl-peptide AMC, trypsin-coupled fluorescence. 330,000 tested, 1.1% active. inhibition, % at 15 µM; in the data active means inhibition above about 15%
# Target sequence (Q9NXA8 whole entry, looked up): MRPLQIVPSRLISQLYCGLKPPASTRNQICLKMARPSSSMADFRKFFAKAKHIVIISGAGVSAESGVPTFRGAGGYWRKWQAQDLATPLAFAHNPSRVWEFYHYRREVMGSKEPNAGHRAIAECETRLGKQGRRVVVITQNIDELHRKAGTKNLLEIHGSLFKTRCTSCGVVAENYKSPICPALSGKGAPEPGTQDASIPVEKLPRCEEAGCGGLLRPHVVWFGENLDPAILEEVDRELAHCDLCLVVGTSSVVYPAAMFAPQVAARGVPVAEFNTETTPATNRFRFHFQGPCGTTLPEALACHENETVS
# INS-1E GSIS act: GLuc luminescence reporter in INS-1E cells, primary screen for activators of glucose-dependent secretion of insulin | INS-1E GLuc reporter insulin secretion, 2-3 h | activation, % at 16.6 µM | 370,000 tested, 0.61% active;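 active means lowest replicate activation of at least 40%, so every replicate reaches that level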;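 further: 0% = median of neutral control wells and 100% = median of IBMX positive control wells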
# ERAP1 HTS inh: inhibitors of human ERAP1 aminopeptidase; Q9NZ08; recombinant ERAP1, Leu-AMC fluorescence, 60 min; inhibition, % at 10.7 µM; 340,000 tested, 0.15% active; AID 652197;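 active means mean replicate inhibition of at least 30%, or all replicates individually reaching that 30% level; inactive means mean below 30% and not every replicate reaching it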;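 further: 0% = neutral control wells and 100% = L-leucinethiol positive control wells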
# Active calls of the source: *; . = not tested or not shown.
SMILES,Casp6 inh,FGF22 binding,SIRT5 block,INS-1E GSIS act,ERAP1 HTS inh
O=C(NN(Cc1ccccc1)Cc1ccccc1)c1ccccc1,3,0,.,49*,2
N=c1c(C(=O)NCCN2CCOCC2)cc2c(=O)n3ccccc3nc2n1CCc1ccccc1,-6,0,-16,4,51*
CCOc1cc(/C=C2\CCCc3c2nc2ccccc2c3C(=O)O)ccc1OC,-50,0,-5,13,3
CCC(=O)N1CC2(CN(S(C)(=O)=O)C2)c2c(n(C)c3cc(OC)ccc23)[C@@H]1CO,.,0,.,43,0
CCOc1cccc(=O)c2c(C)n(CC(=O)c3ccccc3)c(C)c12,4,0,0,-9,1
CCCCn1c2c(cc(C(=O)OC)c1=O)C(=O)CCC2,4,0,-8,3,-2
c1ccn(-c2ccc(-c3ccn[nH]3)cc2)c1,-1,0,2,18,3
CCCCCCn1c(=O)n2n(c1=O)C[C@]1(OC(=O)Nc3c(C)noc3C)CN(S(=O)(=O)c3ccc(C)cc3)C[C@]1(O)C2,-3,43*,.,-27,2
C[C@@H]1CCCCO[C@@H](CN(C)C(=O)C2CCCCC2)[C@H](C)CN([C@@H](C)CO)C(=O)c2cc(NS(=O)(=O)c3ccc(F)cc3)ccc2O1,1,0,-5,-17,3
CC1=NN(c2ccccc2)C(=O)C1/C=C1\NC(=S)NC1=O (centres undefined),.,0,15*,-8,5
COc1ccc(C(C)=O)cc1CSCC(=O)O,-2,0,.,6,.
CN(Cc1ccccc1)c1ncnc(N)c1[N+](=O)[O-],1,0,2,44*,2
Cc1ccccc1S(=O)(=O)N1[C@@H]2CNC[C@H]1[C@@H]2c1ccc(-c2ccc(C#N)cc2)cc1,40*,.,-5,10,-1
CC(C(=O)N1CCC(C(N)=O)CC1)N(c1ccc(Oc2ccccc2)cc1)S(C)(=O)=O (centres undefined),.,.,.,50*,.
CCCN1C[C@H](C)[C@H](OC)CN(C)C(=O)c2cc(NC(=O)c3ccc(F)cc3)ccc2OC[C@H]1C,0,0,16*,-5,1
CC(=O)NC(C)c1nc2ccccc2n1CC(=O)N1C(C)CCCC1C (centres undefined),0,44*,1,2,1
O=C(Cc1ccccc1)N1CC(=O)N2[C@H](C1)[C@H](c1ccc(C#CCc3ccccc3)cc1)[C@@H]2CO,1,.,1,-1,0
C[C@@H]1CCCCO[C@H](CN(C)C)[C@@H](C)CN([C@H](C)CO)C(=O)c2cc(NC(=O)NC3CCCCC3)ccc2O1,1,.,-2,6,-1
O=C(OCC1OC(n2ccc(=O)[nH]c2=O)C(Cl)C1O)c1ccccc1 (centres undefined),0,0,1,1,2
O=C(COC(=O)CC1CC2CCC1C2)NCc1ccccc1 (centres undefined),-4,.,35*,-2,-7
COc1ccc(Cc2c(-c3ccco3)nc3c(C)cc(Br)cn23)c(C)c1,39*,0,-1,.,0
O=C(Cc1ccc(NC(=O)C2CCCN(C(=O)c3ccccc3)C2)cc1)Nc1cccc(C(=O)N2CCCCC2)c1 (centres undefined),2,-1,2,79*,0
O=C(CNc1ccc2ccccc2c1)N/N=C/c1ccc([N+](=O)[O-])o1,1,43*,-2,-2,1
O=S(=O)(Nc1nc2ccccc2s1)c1cc(F)ccc1F,3,0,0,4,-4
C[C@@H]1CN([C@@H](C)CO)C(=O)c2cc(C3=CCCCC3)cnc2O[C@@H]1CN(C)C(=O)Cc1ccccc1,-3,0,1,-2,-1
SMILES,Casp6 inh,FGF22 binding,SIRT5 block,INS-1E GSIS act,ERAP1 HTS inh
CN=C(Nc1ccc(C(=O)OC)s1)c1ccccc1,-1,42,32*,0,0
COc1ccc(OC(C)C(=O)Nc2cccc([N+](=O)[O-])c2)cc1 (centres undefined),.,.,.,11,.
O=C(/C=C/c1ccc([N+](=O)[O-])cc1)OCC(=O)c1ccc[nH]1,0,0,23*,3,2
COCC(=O)N1[C@@H](CO)[C@@H](c2ccccc2)C12CN(C(=O)NC1CCCCC1)C2,1,0,-2,-12,0
O=C(CN1CCOCC1)N1CC2(C1)[C@@H](c1ccccc1)[C@H](CO)N2Cc1cccc(F)c1,1,.,7,7,-5
O=S(=O)(O)c1ccc(NN=Cc2ccccc2O)cc1,27,44*,.,.,4
CC(C)(C)OC(=O)CC[C@@H](C(=O)NCCCCCCCCCCC(=O)N1CCN(C(=O)OC(C)(C)C)CC1)n1cc(CCCCCNC(=O)OC(C)(C)C)nn1,-1,0,.,15,.
CCN(CCn1cccn1)Cc1nc(-c2ccc(OC)cc2)no1,-1,43*,-4,3,3
Cc1noc(C)c1NC(=O)N(C)C[C@@H]1OCCCC[C@@H](C)Oc2ccc(NS(=O)(=O)c3c(C)noc3C)cc2C(=O)N([C@@H](C)CO)C[C@H]1C,2,0,-2,9,-3
O=C(/C=C/c1ccccc1Cl)Nc1cccc(O)c1,2,1,4,-17,8
CN(CCOC(=O)c1cccc(F)c1)Cc1ccccc1,0,43*,0,7,-5
CC(C)(C)c1ccc(C(=O)O/N=C(\N)Cc2cccs2)cc1,3,0,34*,-19,-5
COc1ccccc1-n1cnc2sc(C)c(C)c2c1=O,-2,0,-5,59*,-3
COc1ccc2c3c([nH]c2c1)[C@H](CO)N(Cc1nccs1)CC31CCN(Cc2nccs2)CC1,.,.,.,-6,.
O=C(C[C@@H]1CC[C@H](NC(=O)CCN2CCCCC2)[C@@H](CO)O1)Nc1nccs1,.,.,.,-4,.
CCOC(=O)c1sc(NC(=O)CSc2nccn2C)nc1C,-2,0,16*,32,-7
Cc1ccc(S(=O)(=O)N[C@H]2C=C[C@H](CC(=O)NCCc3ccncc3)O[C@@H]2CO)cc1,-1,0,-2,2,-1
O=[N+]([O-])c1ccc(-c2cc(-c3ccc(Cl)cc3)n[nH]2)cc1,.,.,.,71*,.
Cc1ccc(CN2CCN(Cc3cnn(-c4ccc(Cl)cc4)c3)CC2CCO)o1 (centres undefined),-3,43,26*,-9,2
COc1ccccc1NS(=O)(=O)c1cc(NC(=O)c2sc3cc(Cl)ccc3c2Cl)ccc1C,-3,44*,-2,-2,1
COc1ccc2c3c(n(C)c2c1)[C@H](CO)N(C(=O)C1CCOCC1)CC31CCN(C(=O)C2CCOCC2)CC1,1,0,2,4,0

# Screens from PubChem BioAssay.
